Assay outcomes deposited in PubChem by National Center for Advancing Translational Sciences (NCATS).
A selection: hits, their analogues and other compounds. The true share with any hit is near 19%.
HT1080NT lethal – kills 2HG-producing HT-1080-NT fibrosarcoma cells. HT-1080-NT fibrosarcoma viability, CellTiter-Glo ATP luminescence, 48 h. Potency, µM (series often up to 46.1 µM), inactives show at the top dose activity, negative = less viability, actives largely listed as cytotoxic. actives 1.6% (n = 360,000);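 note: NT is the 2HG producing partner of a matched IDH1 knockdown line; potency is the fitted concentration of half-maximal effect; 0% = DMSO-treated cells and -100% = media-only wells without cells; nearly all actives have a fitted effect of over 55% in size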
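Luminescent CellTiter-Glo readout after 48 hours of compound exposure at 37 degrees C defined viability of HT-1080-NT cells. Activity was normalized to DMSO wells and cell-free media wells; concentration-response curves were fitted and assigned curve classes.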
TDP1 cell CPT – DT40-hTDP1 cell growth loss with CPT; Potency, µM (doses to about 46.2 µM), inactives show top-dose activity change, negative = growth inhibition, most hits filed as inhibitors; actives 12% (n = 420,000); chicken DT40 Tdp1-/-;hTDP1 cells + 20 nM CPT, ATP luminescence, 48 h; note: potency is the fitted concentration of half-maximal effect; nearly all actives have a fitted effect of over 55% in size
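Chicken DT40 Tdp1-/- cells stably complemented with human TDP1 were seeded at 400 cells/well in medium containing 20 nM camptothecin, exposed to pin-transferred compounds, and grown at 37 °C for at least 48 hr. Viability was read as ATP luminescence.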
IL1B secr inh – blocks inflammasome-driven IL-1 beta release; THP-1 LPS/ATP IL-1B secretion, AlphaLISA, 16 h; stronger effect = lower value; activity change, % at 57.5 µM; actives 4.7% (n = 360,000); in the data active = activity change below about -50%; inconclusive = mostly about -30% to -49%
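Secreted IL-1B measured by AlphaLISA bead assay after 16 h compound exposure of THP-1 cells; compounds (final up to 57.5 uM) added 1 h before LPS (250 ng/mL) and ATP (1.25 mM) stimulation; lower signal means less secretion.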
HT1080 IDH1KD tx – kills HT-1080 cells with IDH1 knockdown; actives 2% (n = 360,000); HT-1080 IDH1 knockdown viability, ATP luminescence, 48 h; Potency, µM (series often up to 46.1 µM), for the others: at the top dose activity, negative = toxicity, usual class: cytotoxic;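 note: potency is the fitted concentration of half-maximal effect; 0% = DMSO wells and -100% = cell-free medium wells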
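Cytotoxicity counter-line: IDH1KD HT-1080, 48 h, CellTiter-Glo. Curves classed by r2, magnitude and activity.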
DT40 TDP1 no CPT – qHTS for Inhibitors of human tyrosyl-DNA phosphodiesterase 1 (TDP1): qHTS in cells in absence of CPT | DT40 Tdp1-/- hTDP1 cells, no CPT, ATP luminescence, 48 h | Potency, µM (top dose mostly 46.2 µM), for the others: at the highest dose activity change, negative = growth inhibition, hits mostly inhibitors | actives 15% (n = 420,000) | AID 686978, 2013; note: potency is the fitted concentration of half-maximal effect; nearly all actives have a fitted effect of over 55% in size
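Readout: luminescence from CellTiter-Glo after 30 min in the dark at RT. Cells: DT40 Tdp1-/- with stable hTDP1, 400/well. Exposure: compounds alone, ≥48 hr, 37 °C.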
uPA generation – blocks generation of uPA at the cell surface; cell surface uPA generation assay, qHTS; Potency, µM (titrated, usually from 38.3 µM), for the others: top-dose activity change, negative = inhibition, usual class: inhibitors; actives 0.31% (n = 330,000); active = well fitted inhibition curve with a large enough effect; inconclusive = small, poorly fitted or top-dose-only effect; inactive = no such curve, though single readings can be large or run the other way; tested in mouse RAW 264.7 cells; note: potency is the fitted concentration of half-maximal effect; nearly all actives have a fitted effect of over 55% in size
Starred values were filed as active, the others as inactive; [ ] = remark or other dose. Unless noted, calls come from the whole dose curve; as a rule, active = well fitted curve in the direction sought with a large enough effect; inconclusive = small, poorly fitted or top-dose-only effect, or another doubt; inactive = no such curve, though single readings can be large; an effect the other way counts as inactive or inconclusive. Unless noted, % is set by controls: 0 for no effect and ±100 for the full control effect.

What do the screens show for `CCc1nc(N)c(C#N)c(-c2ccc(OC)c(OC)c2)c1C`?
HT1080NT lethal: 5%; TDP1 cell CPT: -16%; IL1B secr inh: 94; HT1080 IDH1KD tx: 2%; DT40 TDP1 no CPT: inconclusive; uPA generation: -6%

What do the screens show for `O=c1cc(O)c(Cl)c[nH]1`?
TDP1 cell CPT: 3%; DT40 TDP1 no CPT: -12%

How did CC(NC(=S)Nc1ccc(S(=O)(=O)N2CCOCC2)cc1)C1CC2CCC1C2 (stereo not drawn) do in these assays?
HT1080NT lethal: inconclusive; TDP1 cell CPT: inconclusive; IL1B secr inh: 0; HT1080 IDH1KD tx: inconclusive; DT40 TDP1 no CPT: 29µM*; uPA generation: -7%

What do the screens show for `CC(C)N1CCN(Cc2cccn2-c2nccs2)CC1CCO` (stereo not drawn)?
HT1080NT lethal: -1%; TDP1 cell CPT: 1%; IL1B secr inh: -6; HT1080 IDH1KD tx: 2%; DT40 TDP1 no CPT: 4%; uPA generation: 1%

How did O=C(O)COc1ccccc1C(Nc1cccnc1)c1cc(Cl)c2cccnc2c1O (stereo not drawn) do in these assays?
HT1080NT lethal: -5%; TDP1 cell CPT: 6%; IL1B secr inh: 30; HT1080 IDH1KD tx: -20%; DT40 TDP1 no CPT: 10%; uPA generation: 3%

What do the screens show for `COCC(=O)Nc1ccc(OC)c(Cl)c1`?
HT1080NT lethal: inconclusive; TDP1 cell CPT: -3%; IL1B secr inh: -4; HT1080 IDH1KD tx: 10%; DT40 TDP1 no CPT: 3%; uPA generation: -6%

Results for CC(=O)c1cc(-c2ccc(F)cc2)n(CCC(=O)NC(C)(C)C)c1C ?
HT1080NT lethal: 6%; TDP1 cell CPT: 9%; IL1B secr inh: 27; HT1080 IDH1KD tx: 1%; DT40 TDP1 no CPT: 12%; uPA generation: 2%

How did CCOC(=O)c1c(NC(=O)COc2cccc3c2CCN(C)C3=O)sc2c1CCC2 do in these assays?
HT1080NT lethal: inconclusive; TDP1 cell CPT: 13µM*; IL1B secr inh: -23; HT1080 IDH1KD tx: inconclusive; DT40 TDP1 no CPT: 9.2µM*; uPA generation: 4%

How did Cc1ccc(CCCNC(=O)C2CCC(=O)N(Cc3cccc(F)c3)C2)cc1 (stereo not drawn) do in these assays?
HT1080NT lethal: -20%; TDP1 cell CPT: 5%; IL1B secr inh: -9; HT1080 IDH1KD tx: 9%; DT40 TDP1 no CPT: inconclusive; uPA generation: -9%

Results for COc1ccc(-n2nnnc2CNC(=O)C(=O)c2c(C)[nH]c3ccccc23)cc1 ?
HT1080NT lethal: 1%; TDP1 cell CPT: 7%; IL1B secr inh: -12; HT1080 IDH1KD tx: 0%; DT40 TDP1 no CPT: inconclusive; uPA generation: -1%

What do the screens show for `Cc1ccc(C(=O)NNC(=S)NC(=O)c2ccc(Cl)cc2)cc1`?
HT1080NT lethal: -28%; TDP1 cell CPT: 16µM*; IL1B secr inh: 70; HT1080 IDH1KD tx: inconclusive; DT40 TDP1 no CPT: inconclusive

How did C[C@H](CO)N1C[C@H](C)[C@H](CN(C)C(=O)Nc2cccc(Oc3ccccn3)c2)OCc2cnnn2CCCC1=O do in these assays?
HT1080NT lethal: 12%; TDP1 cell CPT: 15%; IL1B secr inh: 8; HT1080 IDH1KD tx: 12%; DT40 TDP1 no CPT: inconclusive

Results for CC(C)c1ccc(NC(=O)CN2CCN(c3ccccn3)CC2)cc1 ?
HT1080NT lethal: 9%; TDP1 cell CPT: -24%; IL1B secr inh: -8; HT1080 IDH1KD tx: 3%; DT40 TDP1 no CPT: -11%; uPA generation: -3%

Results for O=C(CCSc1ccc(Cl)cc1)N1CCN(c2ccc(O)cc2)CC1 ?
HT1080NT lethal: inconclusive; TDP1 cell CPT: -87%; IL1B secr inh: -24; HT1080 IDH1KD tx: inconclusive; DT40 TDP1 no CPT: -95%; uPA generation: -15%

What do the screens show for `CCOC(=O)c1cc(-c2ccc(F)cc2)n(CCC(=O)Nc2ccccc2OC)c1C`?
TDP1 cell CPT: inconclusive; DT40 TDP1 no CPT: 21µM*

What do the screens show for `CCOC(=O)Cn1cc(C(=O)C2CC2)c2ccccc21`?
HT1080NT lethal: -7%; TDP1 cell CPT: -2%; IL1B secr inh: 23; HT1080 IDH1KD tx: 5%; DT40 TDP1 no CPT: 0%; uPA generation: -1%

How did CCN(CC)CCOC(=O)c1ccc(NC(=O)c2nn(C)c3c2COc2ccccc2-3)cc1 do in these assays?
TDP1 cell CPT: 4.1µM*; DT40 TDP1 no CPT: 3.3µM*

How did CC(=O)Nc1ccc(Nc2c(CCC(C)C)c(C)c(C#N)c3nc4ccccc4n23)cc1 do in these assays?
TDP1 cell CPT: -19%; DT40 TDP1 no CPT: -2%

Results for O=C(NC(c1ccc(-c2ccccc2)cc1)c1cnccn1)C1CCN(Cc2ccc(Cl)c(Cl)c2)CC1 (stereo not drawn) ?
HT1080NT lethal: -10%; TDP1 cell CPT: inconclusive; IL1B secr inh: -21; HT1080 IDH1KD tx: -4%; DT40 TDP1 no CPT: inconclusive

Results for CC(C)n1cc(CN2CCN(C)C(CCO)C2)c2ccccc21 (stereo not drawn) ?
HT1080NT lethal: 4%; TDP1 cell CPT: inconclusive; IL1B secr inh: 7; HT1080 IDH1KD tx: 7%; DT40 TDP1 no CPT: -29%; uPA generation: -22%

What do the screens show for `CCN1CCCC1CNC(=O)c1ccc2c(=O)n(CCOC)c(=O)[nH]c2c1` (stereo not drawn)?
HT1080NT lethal: 5%; TDP1 cell CPT: 13%; IL1B secr inh: 11; HT1080 IDH1KD tx: -1%; DT40 TDP1 no CPT: -10%; uPA generation: 3%

How did Cc1ccc(C)c(Cn2nnc3c(=O)[nH]c(C4CCN(S(=O)(=O)c5ccc(S(=O)(=O)NC6CC6)cc5)CC4)nc32)c1 do in these assays?
HT1080NT lethal: inconclusive; TDP1 cell CPT: inconclusive; IL1B secr inh: -54*; HT1080 IDH1KD tx: inconclusive; DT40 TDP1 no CPT: 18µM*; uPA generation: 4%

Results for CCc1ccccc1NC(=O)CCC(=O)N1CCN(C(C)=O)CC1 ?
HT1080NT lethal: 4%; TDP1 cell CPT: -3%; IL1B secr inh: 27; HT1080 IDH1KD tx: 6%; DT40 TDP1 no CPT: 6%

Results for COCCCNCCCOc1ccc(Cl)cc1Br ?
HT1080NT lethal: inconclusive; TDP1 cell CPT: 26µM*; IL1B secr inh: -25; HT1080 IDH1KD tx: -26%; DT40 TDP1 no CPT: inconclusive; uPA generation: 2%
